DAX1 inh-1: blocks DAX1 repression of SF-1 activated StAR promoter. HEK293T StAR-luciferase reporter, SF-1/DAX-1 repression relief. inhibition, % at 6.8 µM. actives 1.1% (n = 370,000). AID 652010;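 active = inhibition above the mean over all tested compounds plus 3 SD, cut at about 3.6% in these data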;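 also: 0% = DAX-1 cells with DMSO and 100% = cells lacking DAX-1 with DMSO; higher inhibition means more luminescence from relief of DAX-1 repression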
hcDAF-12 act: activates DAF-12 receptor from parasite H. contortus; actives 1.4% (n = 370,000); HEK293 hcDAF-12 lit1-tk-luc reporter, luminescence; 0% DMSO, 100% Δ7-dafachronic acid; activation, % at 6.8 µM;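 active = activation above the mean of all tested compounds plus 3 SD, cut at about 5.5% in these data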;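 also: 100% = response to 3 µM Δ7-dafachronic acid high control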
ssDAF12 agonist: S. stercoralis DAF-12 activation, primary screen. HEK293 ssDAF-12/GRIP1 lit1-tk-luc reporter, luminescence; % of 3 µM dafachronic acid response. activation, % at 6.8 µM. actives 1% (n = 370,000). AID 652126;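 active = activation above the mean over all tested compounds plus 3 SD, cut at about 0.9% in these data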;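 also: 0% = DMSO-only wells and 100% = 3 µM delta7-dafachronic acid wells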
hgDAF12 agonist: activates the H. glycines DAF-12 receptor ligand-binding domain; actives 1.8% (n = 370,000); HEK293 GAL4-hgDAF12 UAS-luciferase reporter, agonist luminescence; normalized to butyrate control; activation, % at 6.8 µM; AID 687014;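 active = activation above a cutoff set at the mean of all screened compounds plus 3 SD, cut at about 10% in these data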;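 also: 0% = DMSO wells and 100% = sodium butyrate wells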
DAX1 inh-2: inhibits human nuclear receptor DAX1 | P51843 | HEK293 Gal4-DAX1 luciferase reporter, luminescence | inhibition, % at 6.75 µM | actives 0.99% (n = 340,000);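 active = inhibition above the mean over all tested compounds plus 3 SD, cut at about 4.2% in these data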;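 also: 0% = DAX1-transfected cells with DMSO and 100% = empty-vector control cells with DMSO; inhibition shows as a rise in luminescence from relieved DAX1 repression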
Target sequence (P51843 207-470 limits assumed): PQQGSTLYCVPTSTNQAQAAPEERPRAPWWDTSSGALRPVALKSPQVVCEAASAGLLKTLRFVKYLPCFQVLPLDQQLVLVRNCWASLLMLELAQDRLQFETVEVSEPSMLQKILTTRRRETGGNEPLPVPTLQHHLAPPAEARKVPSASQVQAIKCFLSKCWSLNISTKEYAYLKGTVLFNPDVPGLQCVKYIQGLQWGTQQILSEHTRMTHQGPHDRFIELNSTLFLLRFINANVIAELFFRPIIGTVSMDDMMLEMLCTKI
hgDAF12 ag: confirmation of H. glycines DAF-12 agonists | activation, % at 6.8 µM | HEK293 GAL4-hgDAF12 luciferase reporter, agonist mode; percent of butyrate response | actives 80% (n = 3,300) | shares compounds with hgDAF12 agonist;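 active = mean activation over triplicate wells above the hit cutoff derived from the earlier primary screen, cut at about 11% in these data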;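 also: 0% = DMSO low control and 100% = 2 mM sodium butyrate high control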
LXR ag 2: counter-screen for DAF-12 agonists: agonists of human LXR-beta; shares compounds with hgDAF12 agonist; HEK293 Gal4-LXR luciferase reporter, 24 h; activation, % at 6.8 µM; 3,300 tested, under 10 active; AID 743051;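 active = mean activation of the triplicate above a set limit carried over from the primary screen, none filed active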
Numbers without * were called inactive. Rows were chosen to be rich in hits. Some 4.1% of all compounds tested hit in one or more screens of this group.

For S=c1[nH]c(-c2ccccc2)cn1/N=C/c1cccs1 the results were DAX1 inh-1 0, hcDAF-12 act 5.6*, ssDAF12 agonist 1, hgDAF12 agonist 14*, DAX1 inh-2 1, hgDAF12 ag 5 and LXR ag 2 0.
O=C(NCc1ccco1)c1cc(-c2ccc(F)cc2)on1 was read as DAX1 inh-1 2, hcDAF-12 act 2, ssDAF12 agonist -1, hgDAF12 agonist 17*, DAX1 inh-2 2, hgDAF12 ag 15* and LXR ag 2 0.
For Cc1ccc(C(=O)Nc2nc(C)c(C(=O)Nc3ccc4c(c3)CCC4)s2)cc1 the results were DAX1 inh-1 0, hcDAF-12 act 3, ssDAF12 agonist 1.3*, hgDAF12 agonist 17*, DAX1 inh-2 0, hgDAF12 ag 17* and LXR ag 2 0.
For Cc1ccc(NC(=O)c2ccc(F)cc2)nc1 the results were DAX1 inh-1 3, hcDAF-12 act 1, ssDAF12 agonist 0, hgDAF12 agonist 15*, DAX1 inh-2 1, hgDAF12 ag 12* and LXR ag 2 0.
COc1ccc(NC(=O)C(C)N=C2NS(=O)(=O)c3ccccc32)cc1S(N)(=O)=O (centres undefined) was read as DAX1 inh-1 2, hcDAF-12 act 1, ssDAF12 agonist -1, hgDAF12 agonist 15*, DAX1 inh-2 1, hgDAF12 ag -2 and LXR ag 2 0.
`Cc1cc(C)cc(C(=O)OCCN(C)C2CN(Cc3cn(Cc4cccc(F)c4)nn3)S(=O)(=O)C2)c1` (centres undefined) gave DAX1 inh-1 -1, hcDAF-12 act -2, ssDAF12 agonist -2 and hgDAF12 agonist -2.
`COc1ccc(OCCCN2CCC(C(O)(c3ccccc3)c3ccccc3)CC2)cc1` gave DAX1 inh-1 0, hcDAF-12 act -2, ssDAF12 agonist -1 and hgDAF12 agonist 0.
For C[C@@H](CO)NC(=O)c1nc[nH]c1C(=O)N[C@H](C)c1ccccc1 the results were DAX1 inh-1 -1, hcDAF-12 act -1, ssDAF12 agonist -1, hgDAF12 agonist -2 and DAX1 inh-2 1.
CCC1CCCCN1C(=O)COc1ccccc1NC(C)=O (centres undefined) was read as DAX1 inh-1 -1, hcDAF-12 act 0, ssDAF12 agonist -1, hgDAF12 agonist -1 and DAX1 inh-2 0.
For Cc1ccc(C(=O)N2CCc3ccccc32)o1 the results were DAX1 inh-1 3.8*, hcDAF-12 act 5, ssDAF12 agonist 2.1*, hgDAF12 agonist 15*, DAX1 inh-2 1, hgDAF12 ag 16* and LXR ag 2 1.
For COc1cc(OC)cc(C(=O)O/N=C(\N)c2ccccn2)c1 the results were DAX1 inh-1 1, hcDAF-12 act 2, ssDAF12 agonist 0, hgDAF12 agonist 13*, hgDAF12 ag 13* and LXR ag 2 0.
C(=C\c1nnc2c3ccccc3ncn12)/c1ccccc1 was read as DAX1 inh-1 1, hcDAF-12 act 6.1*, ssDAF12 agonist 2.5*, hgDAF12 agonist 15*, DAX1 inh-2 -2, hgDAF12 ag 18* and LXR ag 2 1.
For Cc1ccc2nc(NC(=O)c3ccc(Br)o3)sc2c1 the results were DAX1 inh-1 2, hcDAF-12 act 6.3*, ssDAF12 agonist 1, hgDAF12 agonist 15*, DAX1 inh-2 4, hgDAF12 ag 17* and LXR ag 2 1.
`Cc1cccc2c(C(=O)O)c3c(nc12)CCCCC3` gave DAX1 inh-1 0, hcDAF-12 act 1, ssDAF12 agonist -1, hgDAF12 agonist 0 and DAX1 inh-2 2.
`O=[N+]([O-])c1ccc2nc(-c3ccccc3)[nH]c2c1` gave DAX1 inh-1 4.0*, hcDAF-12 act 5, ssDAF12 agonist 0, hgDAF12 agonist 20*, DAX1 inh-2 2, hgDAF12 ag 18* and LXR ag 2 1.
C/C(=N\NC(=O)c1csc(C)c1C)c1ccc(C)s1 was read as DAX1 inh-1 2, hcDAF-12 act 1, ssDAF12 agonist -1, hgDAF12 agonist 13*, DAX1 inh-2 3, hgDAF12 ag 11* and LXR ag 2 0.
`O=C(NC1CCCC1)c1cc(-c2cccs2)on1` gave DAX1 inh-1 2, hcDAF-12 act 6.1*, ssDAF12 agonist 0, hgDAF12 agonist 47*, DAX1 inh-2 4.7*, hgDAF12 ag 43* and LXR ag 2 1.
For CC(=O)c1cccc(NC(=O)c2ccccc2-c2ccccc2C(=O)O)c1 the results were DAX1 inh-1 -1, hcDAF-12 act -1, ssDAF12 agonist -1, hgDAF12 agonist 0 and DAX1 inh-2 -1.
For COC(=O)[C@H]1C[C@]2(C(C=C(C)C)S(=O)(=O)c3ccccc3)c3ccccc3N[C@H]2N1 (some centres undefined) the results were hcDAF-12 act 1, ssDAF12 agonist -2 and hgDAF12 agonist 1.
`CS(=O)(=O)c1ccc2nc(NC(=O)Nc3ccccc3F)sc2c1` gave DAX1 inh-1 3, hcDAF-12 act 2, ssDAF12 agonist 0, hgDAF12 agonist 15*, DAX1 inh-2 7.3*, hgDAF12 ag 27* and LXR ag 2 1.
`O=C(Nc1cccc(NC(=O)c2ccc(Cl)cc2)n1)c1ccc(Cl)cc1` gave DAX1 inh-1 0, hcDAF-12 act 0, ssDAF12 agonist -1, hgDAF12 agonist 1 and DAX1 inh-2 1.
`CCOC(=O)c1c(C)[nH]c(C(=O)OCC(=O)Nc2cccnc2Cl)c1C` gave DAX1 inh-1 -2, hcDAF-12 act -2, ssDAF12 agonist -1, hgDAF12 agonist -3 and DAX1 inh-2 0.
For COc1ccc(NC(=O)c2cccc(OS(=O)(=O)N(C)C)c2)cc1 the results were DAX1 inh-1 2, hcDAF-12 act 2, ssDAF12 agonist -1, hgDAF12 agonist 17*, DAX1 inh-2 0, hgDAF12 ag 12* and LXR ag 2 1.
`C[C@H]1CCCCO[C@@H](CN(C)S(=O)(=O)c2ccc(Cl)cc2)[C@@H](C)CN([C@@H](C)CO)C(=O)c2cc(NS(=O)(=O)c3ccccc3)ccc2O1` gave DAX1 inh-1 -1, hcDAF-12 act -1, ssDAF12 agonist -1, hgDAF12 agonist -2 and DAX1 inh-2 2.
Screening COc1ccccc1-c1nnc(SCC#CCOC(=O)c2ccc(F)cc2)o1 returned hcDAF-12 act 0, ssDAF12 agonist -1 and hgDAF12 agonist 3.
`CCOC(=O)c1cnc2c(-c3ccccc3)c(C)nn2c1N` gave DAX1 inh-1 0, hcDAF-12 act -1, ssDAF12 agonist -1, hgDAF12 agonist 3 and DAX1 inh-2 1.
Cc1c(Cl)cnc(NC(=O)COC(=O)CCS(=O)(=O)c2ccccc2)c1Cl was read as DAX1 inh-1 -1, hcDAF-12 act 1, ssDAF12 agonist -1, hgDAF12 agonist 0 and DAX1 inh-2 0.
